High-throughput results (PubChem BioAssay)
Rows were chosen to be rich in hits. Some 2.6% of all compounds tested hit in one or more screens of this group.
TPT1 inhibitor – C. albicans TPT1 enzyme inhibition; 0.81% of 300,000 active; inhibition, % at 5 µM; AID 1962; recombinant caTPT1, FP RNA substrate dephosphorylation;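 active = inhibition above the mean of all tested compounds plus 3 SD, set per screening campaign, cut at about 24% in these data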;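 note: plate controls were DMSO alone for no effect and ferristatin control at 100 nM for full effect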
Myeloid diff MLP – promotes myeloid progenitor differentiation; ER-HoxA9 myeloid progenitors, lysozyme-GFP differentiation, flow cytometry; calls only at 10 µM; 1% of 360,000 active; AID 624256;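 active = normalized GFP-positive differentiation at or above the plate's own cutoff, the solvent-only control mean plus 3 SD; inconclusive = no clear call, values can overlap the other calls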;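 note: cells exposed to compound for four days before flow analysis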
CRFBP-R2 agonist – CRF-BP/CRF-R2 complex agonism; HEK293 CRF-R2/CRF-BP, calcium dye fluorescence (FLIPR); percent of saturating CRF peptide response; activation, % at 13.2 µM; 0.46% of 350,000 active; AID 588473;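 active = activation of at least 50%, plus an integration ratio under a set limit after plate pattern correction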;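 note: plate controls were neutral control wells without compound for no effect and CRF at EC100 for full effect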
IDE inh – inhibitors of human insulin-degrading enzyme in cells; P14735; HEK cells, FAbetaB cleavage, fluorescence polarization; inhibition, % at 5.59 µM; 0.41% of 320,000 active; AID 434962;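 active = percent inhibition above the average of all tested compounds plus 3 SD, set per screening campaign, cut at about 16% in these data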;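 note: IDE supplied by intact live HEK cells; FP after avidin binding of uncleaved biotin substrate so inhibition keeps polarization high; 0% = DMSO wells and 100% = 60 µM reference IDE inhibitor Ii1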
Target sequence (P14735 whole entry, looked up): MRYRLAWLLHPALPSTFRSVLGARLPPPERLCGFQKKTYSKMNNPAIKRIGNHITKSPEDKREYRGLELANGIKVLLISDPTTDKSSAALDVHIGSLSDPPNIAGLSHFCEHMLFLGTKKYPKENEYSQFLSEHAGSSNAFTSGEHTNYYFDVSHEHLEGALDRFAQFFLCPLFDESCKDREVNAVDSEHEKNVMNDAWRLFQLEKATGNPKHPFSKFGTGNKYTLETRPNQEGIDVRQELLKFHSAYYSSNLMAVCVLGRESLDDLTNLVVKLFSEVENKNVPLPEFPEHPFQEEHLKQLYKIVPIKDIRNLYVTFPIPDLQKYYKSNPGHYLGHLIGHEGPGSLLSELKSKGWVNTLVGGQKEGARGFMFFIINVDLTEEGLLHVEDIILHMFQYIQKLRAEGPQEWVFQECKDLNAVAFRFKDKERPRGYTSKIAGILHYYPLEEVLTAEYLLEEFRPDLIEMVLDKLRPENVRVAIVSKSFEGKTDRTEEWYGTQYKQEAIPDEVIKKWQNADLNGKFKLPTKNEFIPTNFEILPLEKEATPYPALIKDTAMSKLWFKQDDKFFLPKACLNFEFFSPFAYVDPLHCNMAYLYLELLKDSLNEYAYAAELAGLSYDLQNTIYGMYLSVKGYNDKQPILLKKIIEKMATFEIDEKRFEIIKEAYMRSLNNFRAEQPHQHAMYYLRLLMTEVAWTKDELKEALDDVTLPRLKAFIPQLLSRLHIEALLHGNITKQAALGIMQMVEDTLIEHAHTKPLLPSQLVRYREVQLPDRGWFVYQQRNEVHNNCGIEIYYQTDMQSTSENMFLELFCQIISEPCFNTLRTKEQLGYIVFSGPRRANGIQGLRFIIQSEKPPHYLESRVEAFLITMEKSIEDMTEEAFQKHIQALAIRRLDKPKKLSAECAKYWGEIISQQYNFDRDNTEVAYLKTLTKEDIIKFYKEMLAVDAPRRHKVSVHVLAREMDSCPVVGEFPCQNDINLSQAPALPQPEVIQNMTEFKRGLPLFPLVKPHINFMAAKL
IDE act – activators of human insulin-degrading enzyme in cells | activation, % at 5.96 µM | 0.073% of 340,000 active | AID 493087 | HEK cells, FAbeta-B cleavage, fluorescence polarization; 0% vehicle, 100% cell-free pure enzyme wells;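 active = activation above the mean of all tested compounds plus 3 SD, set per screening campaign, cut at about 17% in these data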
CRFBP-R2 block – antagonists of CRF-binding protein/CRF-R2 receptor complex; inhibition, % at 11.8 µM; HEK293 CRF-R2/CRF-BP, CRF-induced calcium fluorescence; 0.59% of 350,000 active; AID 588475;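 active = inhibition of the ligand-induced calcium signal above about 50% at the single tested concentration, limit read from the data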
TPT1 inh confirm – confirmation of Candida albicans TPT1 inhibitors; inhibition, % at 5 µM; 74% of 2,400 active; recombinant caTPT1, fluorescence polarization, RNase T1 coupled; shares compounds with TPT1 inhibitor;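 active = inhibition above the primary screen limit, the mean inhibition of all tested compounds plus 3 SD, cut at about 25% in these data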
RNase T1 counter – counter-screen for TPT1 inhibitors: inhibitors of Aspergillus oryzae RNase T1 | shares compounds with TPT1 inhibitor | RNase T1 cleavage, fluorescence polarization, 1536-well | inhibition, % at 5 µM | 83% of 2,400 active | AID 2153;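 active = inhibition above the solvent-only control well mean plus 3 SD, limit set per screening run, cut at about 23% in these data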;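 note: plate controls were DMSO wells with enzyme for no effect and wells without RNase T1 for full effect; inhibitors block cleavage so intact labeled substrate keeps polarization high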
Active calls of the source: *; i = inactive; u = inconclusive; x = no result given; + = active, no number.

SMILES | TPT1 inhibitor | Myeloid diff MLP | CRFBP-R2 agonist | IDE inh | IDE act | CRFBP-R2 block | TPT1 inh confirm | RNase T1 counter
CSc1ccc(/C=C/C(=O)c2c(O)cc(C)oc2=O)cc1 | 73* | i | 6 | 15 | -4 | -1 | 26* | 46*
COC(=O)c1ccnc(/C=N/O)c1 | 50* | i | -4 | -2 | 6 | 7 | 7 | 7
Cc1cccc(OCC(=O)OCC(=O)c2c(N)n(C)c(=O)n(C)c2=O)c1 | 2 | i | 0 | 3 | -1 | 6 | x | x
O=C(COC(=O)c1ccccc1O)Nc1ccc(N2CCOCC2)cc1 | x | i | 6 | -6 | 5 | 0 | x | x
Cn1c(SCC(=O)NCC2CCCO2)nnc1-c1cccc(NC(=O)c2ccccc2F)c1 (stereo not given) | 31* | i | -5 | 4 | 6 | 28 | 9 | 10
CCn1c(-c2cc(-c3cc(OC)ccc3OC)nc3ccccc23)n[nH]c1=S | -3 | i | 0 | 7 | -7 | 14 | x | x
CCN(CC)C(=O)c1ccc(Oc2ccc([N+](=O)[O-])cc2Cl)cc1 | 44* | i | -3 | 5 | 7 | 13 | 5 | 7
CCOc1ccc(/C=C/C(=O)c2cc(Br)ccc(=O)c2O)cc1 | 24* | i | 5 | 0 | -4 | -26 | 32* | 41*
Cn1c(SCC(=O)NC(C)(C)C)nnc1-c1cccc(NC(=O)c2ccccc2F)c1 | -3 | i | -1 | 1 | 4 | -1 | x | x
CC1CCCCC1NC(=O)COC(=O)c1c2c(nc3ccccc13)/C(=C/c1ccco1)CC2 (stereo not given) | 33* | i | 0 | 1 | -6 | -9 | 29* | 41*
N#Cc1c(-c2ccco2)cc(-c2ccccn2)nc1N | 28* | i | 1 | 11 | 2 | -28 | 15 | 18
O=C(/C=C/c1ccco1)N1CCC(Cc2ccccc2)CC1 | 131* | i | -12 | 6 | 6 | 13 | 2 | 2
NC(=O)c1c(NC(=O)C2COc3ccccc3O2)sc2c1CCN(Cc1ccccc1)C2 (stereo not given) | 67* | i | 42 | 1 | 2 | -54 | 70* | 85*
Cc1sc2nc(COC(=O)c3ccc(N4CCCC4)c([N+](=O)[O-])c3)[nH]c(=O)c2c1C | 69* | + | 21 | 3 | 6 | -18 | 69* | 78*
CC(C)(C)c1ccc(C(=O)NNc2cc(N3CCCCC3)nc(N3CCCCC3)n2)cc1 | 45* | i | 0 | -4 | 6 | 9 | 10 | 12
Cc1noc(C)c1S(=O)(=O)Nc1ccc(C(=O)N2CCC(C)CC2)cc1 | 3 | x | x | -6 | x | x | x | x
Oc1c(C=Nc2cccc3cccnc23)sc2ccccc12 | 172* | x | x | 49* | x | x | 152* | 138*
O=C1CC(=O)N(CCc2ccccc2)C(=O)N1CCc1ccccc1 | 40* | i | 1 | 4 | 0 | 25 | 5 | 9
CC(C)(C)c1ccc(C(=O)Nc2nnc(Cc3c[nH]c4ccccc34)s2)cc1 | 3 | i | -2 | -2 | 1 | -52 | x | x
N#CC1=C(N)SC(N)=C(C#N)C1c1ccc([N+](=O)[O-])cc1 | 40* | i | 5 | 1 | -4 | -13 | 7 | 9
Cc1ccc(N=C2NC(=O)/C(=C/C=C/c3ccco3)S2)cc1 | 17 | i | 6 | -2 | 3 | -17 | x | x
C=CCNC(=O)COC(=O)COc1ccc(Cl)cc1 | 4 | i | 0 | 1 | 2 | 9 | x | x
COc1ccc(N/C=C/c2nc(SC)nnc2C)cc1 | 111* | i | 37 | 4 | -13 | -73 | 108* | 111*
COc1ccccc1C1C=C(c2ccc(Cl)cc2)Nc2nc(N3C(=O)CCC3=O)nn21 (stereo not given) | -4 | i | 47 | 2 | -2 | -25 | x | x
COc1ccc([N+](=O)[O-])cc1NCc1ccccc1C | 0 | i | 1 | 4 | 0 | 48 | x | x
SMILES | TPT1 inhibitor | Myeloid diff MLP | CRFBP-R2 agonist | IDE inh | IDE act | CRFBP-R2 block | TPT1 inh confirm | RNase T1 counter
O=C(NCCNC(=O)c1ccco1)c1cccc(F)c1 | 47* | i | -1 | 6 | 0 | 3 | 10 | 12
O=C(CCN1C(=O)C2CC=CCC2C1=O)NC1CCCCC1 (stereo not given) | -1 | x | 0 | -2 | 5 | 3 | x | x
CCCCN1C(=O)C2(NNc3ccccc3O2)c2ccccc21 (stereo not given) | 91* | i | -2 | 16 | -8 | 10 | 94* | 102*
CN(C)c1ccc(C(CNC(=O)c2ccco2)N2CCCC2)cc1 (stereo not given) | 1 | i | 0 | -2 | 5 | -5 | x | x
CCc1ccc(/C=C/C(=O)c2cc(Br)ccc(=O)c2O)cc1 | 25* | i | -3 | -1 | 2 | -6 | 25* | 33*
CC(=O)Nc1sc2c(c1-c1nc3ccccc3s1)CCN(C(C)C)C2 | 43* | u | 80* | 6 | -24 | -64 | 47* | 53*
Cc1ccc(NC(=O)C2C3/C=C\CCCCC32)cc1C (stereo not given) | 2 | i | -1 | -2 | 5 | 5 | x | x
Cc1nn(-c2ccccc2)c(N2CCCC2)c1/C=C1\N=C(c2ccc(OC(C)C)cc2)OC1=O | 43* | i | 30 | -1 | 5 | -81 | 73* | 81*
CSc1nnc(C)c(/C=C/Nc2ccc(F)cc2)n1 | 116* | i | 22 | 4 | -14 | -52 | 101* | 105*
CCCCn1c(N)c(N(CC(C)C)C(=O)c2cc(S(=O)(=O)N3CCCCC3)ccc2C)c(=O)[nH]c1=O | 2 | i | -1 | 6 | 4 | -1 | x | x
CN1CCc2c(sc(/N=C/c3cc(Cl)ccc3O)c2C#N)C1 | 27* | i | 1 | 1 | -5 | -12 | 28* | 38*
C=CCN1C(=O)/C(=C/c2ccc(OC)cc2)S/C1=N/c1nccs1 | 4 | i | 0 | 1 | 0 | -3 | x | x
CC1=[N+](C)N(c2ccccc2)C(=O)C1N=Cc1c(Cl)cccc1Cl (stereo not given) | 133* | i | 0 | -6 | 4 | -14 | 7 | 11
